Assay results published in PubChem BioAssay AID1347073 (National Center for Advancing Translational Sciences (NCATS), 2019).
Out of some 45,000 compounds screened, about 200 (0.44%) were called active. Roughly 7% stayed inconclusive and do not appear here. Calls follow the shape of the dose curve; as a rule, active = well fitted activation curve with a large enough effect; inconclusive = small, poorly fitted or top-dose-only effect; inactive = no such curve, though single readings can be large or run the other way. The full list was thinned out, with actives kept by preference.

Experiment: qHTS of TDP-43 Inhibitors: NCGC Sytravon Library Screen; also: nearly all actives have a fitted effect of over 55% in size; as to growth rescue (activation): 0% is about no effect
Conditions: yeast TDP-43 toxicity rescue, BacTiter-Glo growth, 24 h; series mostly up to 46.1 µM; growth rescue (activation): at the top concentration
From the text: The goal of this project is to identify new chemical probes capable of reversing the toxicity associated with TDP-43 which is associated with frontotemporal lobar degeneration and amyotrophic lateral sclerosis. These compounds will provide a complementary approach to deciphering the tangled mechanisms of toxicity and protection that we have uncovered through genome-wide genetic screens and are beginning to uncover in a large-scale proteomics analysis with mass spectroscopy. To this end, a miniaturized assay was developed to be screened against the Molecular Libraries Small Molecule Repository (MLSMR) to discover TDP-43 inhibitors. Please note that in the set-up this yeast-based assay compounds that inhibit as TDP-43, have a read-out as activators. NIH Chemical Genomics Center [NCGC] NIH Molecular Libraries Probe Centers Network [MLPCN] Assay Submitter (PI): Susan Lindquist, Whitehead Institute/MIT MLPCN Grant: R21 NS060957
Dispense 2.5 microL yeast galactose medium per 1536-well plate, pin compound, dispense 2.5 microL TDP-43 expressing yeast in galactose medium at OD600=0.02 (pregrown in raffinose medium to mid-log phase) per well, incubate for 24 hr at 30 deg C, and cell growth will be measured using 5 microL of Bactiter/Glo reagent to entire plate and read using Luminescence Protocol in ViewLux.
Potency is read from the fitted curve at half-maximal effect.

Structure (SMILES) | growth rescue (activation) | Potency
CC(C)(C)NC(=O)C(=O)NN=C1CCCCCCC1 | 5% (inactive) | –
COc1ccc(N2CCN(c3ccc([N+](=O)[O-])cc3Cl)CC2)cc1 | 3.99% (inactive) | –
Cc1ccc(OCC(=O)NCCCNC(=O)c2ccco2)cc1C | 9.61% (inactive) | –
Cc1ccc(N2CCN(C(=O)c3cccs3)CC2)c(C)c1 | 12.1% (inactive) | –
CCN(CC(=O)NCc1ccco1)S(=O)(=O)c1ccc(F)cc1 | -6% (inactive) | –
Cc1ccc(C(=O)NC2CCN(C(=O)Nc3ccc(F)cc3)CC2)cc1 | 5.39% (inactive) | –
O=C(O)c1cccc(S(=O)(=O)Nc2ccc(O)cc2Sc2nc3ccccc3s2)c1 | 8.39% (inactive) | –
S=C(Nc1ccc(Br)cc1Cl)NC1CCN(Cc2ccccc2)CC1 | 1.2% (inactive) | –
CC(=O)N1CCN(C(=O)C2(NC(=O)Nc3ccc(C)cc3)CCCCC2)CC1 | 14.2% (inactive) | –
COCCNC(=O)CN(Cc1ccco1)C(=O)CCC(=O)Nc1nccs1 | 2.54% (inactive) | –
CCOC(=O)/C(=N\Nc1ccccc1Cl)N(C)C1CCS(=O)(=O)C1 (configuration not stated) | 17.3% (inactive) | –
Cc1ccc(C(=O)NNC(=O)CSc2nnc3ccccn23)cc1 | 5.26% (inactive) | –
Cc1ccc(CN(CC(=O)NCC2CCCO2)S(=O)(=O)c2ccc(C)cc2)cc1 (configuration not stated) | 21% (inactive) | –
CC(C)N(C)C(=O)CCc1nnc(CCc2c[nH]c3ccccc23)o1 | -2.17% (inactive) | –
Cc1cc(=O)[nH]c(SCC(=O)Nc2ccc(Br)cc2)n1 | 0.754% (inactive) | –
OC(c1ccc(F)cc1)c1ncc(-c2cccc(C(F)(F)F)c2)[nH]1 (configuration not stated) | 14.7% (inactive) | –
COc1ccc2cc(S(=O)(=O)Nc3ccccn3)ccc2c1 | 16% (inactive) | –
Cc1ccc(C)c(NC(=O)c2ccc3nccnc3c2)c1 | -4.87% (inactive) | –
COc1ccc(-n2cnnc2SCC(=O)Nc2cccc(S(N)(=O)=O)c2)cc1 | -0.153% (inactive) | –
CCOc1ccc(NC(=O)CCC(=O)NNC(=O)NC2CCCCC2)cc1 | -6.88% (inactive) | –
O=C1c2ccccc2S(=O)(=O)N1CC(O)Cn1c2ccccc2c2ccccc21 (configuration not stated) | – | 12.6 µM (active)
Cc1cc(C)cc(N(CC(=O)NCCSCc2ccco2)S(C)(=O)=O)c1 | -12.8% (inactive) | –
O=c1c(-c2ccc(Cl)cc2)[n+]([O-])c2ccccc2n1OCc1nc2ccccc2[nH]1 | -4.37% (inactive) | –

Structure (SMILES) | growth rescue (activation) | Potency
CC(C)CN1CCNC(=O)C1CC(=O)N(C)CC1CCOCC1 (configuration not stated) | -15.8% (inactive) | –
CC(CN1CCC(n2nccc2NC(=O)C2CCCC2)CC1)c1ccccc1 (configuration not stated) | 16.5% (inactive) | –
N/C(=N/O)c1cccn1Cc1ccccc1[N+](=O)[O-] | 4.53% (inactive) | –
Cc1ccc(/C=N/NC(=O)CN2CCN(Cc3ccccc3)CC2)s1 | 19.6% (inactive) | –
CC(CC(=O)N1CCN(S(=O)(=O)c2ccccc2)CC1)n1cncn1 (configuration not stated) | -14.2% (inactive) | –
COC(=O)c1c(NC(=O)CN2C(=O)NC(CCc3ccccc3)C2=O)sc2c1CCCCC2 (configuration not stated) | -21.8% (inactive) | –
O=C(NC1CCCC1)C(c1c(F)cccc1Cl)N(C(=O)c1csnn1)C1CC1 (configuration not stated) | 13.1% (inactive) | –
O=C(N/N=C/c1ccc2c(c1)OCO2)C(=O)N1CCCC1 | 10.5% (inactive) | –
CCc1cc(-c2nnc(SCC(=O)NC3CC3)n2C)cs1 | 0.827% (inactive) | –
C/C(=C/C(=O)N1CCN(C)CC1)C(=O)O | -4.69% (inactive) | –
COc1ccc(-c2n[nH]c(C)c2-c2ccccc2OC)c(O)c1 | -0.59% (inactive) | –
CC1CN(c2nc(-c3ccccc3)nnc2-c2ccccc2)CC(C)O1 (configuration not stated) | – | 12.6 µM (active)
O=c1[nH]oc(O)c1-c1ncc(C(F)(F)F)cc1Cl | -3.8% (inactive) | –
Cc1ccc(N2C(=O)CN=C2Nc2nc(C)cc(C)n2)cc1 | -13.7% (inactive) | –
CCOC(=O)Cc1csc(SCc2cc(=O)oc3cc(O)ccc23)n1 | 2.23% (inactive) | –
CN(CC(=O)NC(=O)Nc1ccccc1F)Cc1ccccc1 | -6.54% (inactive) | –
CN(C)C(CNC(=O)c1cccc(C#N)c1)c1ccco1 (configuration not stated) | -1.02% (inactive) | –
COCCNC(=O)C1(C)CCCN(Cc2cccc(F)c2)C1 (configuration not stated) | -16.4% (inactive) | –
Cc1cccc(NC(=O)c2ccc([N+](=O)[O-])o2)c1 | -89% (inactive) | –
NS(=O)(=O)c1cccc(NC(=O)CN2CCCc3ccccc32)c1 | 12.9% (inactive) | –
Cc1ccc(-c2noc(CNC(=O)c3ccoc3C)n2)cc1 | -6.36% (inactive) | –
COc1ccc(C(=O)Nc2ccc(N3CCC(C)CC3)cc2)cc1Br | 5.41% (inactive) | –
COc1ccc(-c2ccc(C(=O)NC(C)C)c3occc23)c(C)c1 | – | 15.8 µM (active)

Structure (SMILES) | growth rescue (activation) | Potency
O=C(CCn1c(=O)c2sccc2n(Cc2ccc(F)cc2)c1=O)NCc1ccc2c(c1)OCO2 | 11% (inactive) | –
CC1(C(=O)NS(=O)(=O)Cc2cccc(Cl)c2)CCN1C(=O)Cc1ccc(Cl)cc1Cl (configuration not stated) | 6.35% (inactive) | –
COc1ccc(-c2nn(C)c(=O)c3ccccc23)cc1CNC(=O)C1CCCCC1 | 10.4% (inactive) | –
N#Cc1nc(Cc2cccc3ccccc23)oc1NCc1ccc2c(c1)OCO2 | – | 12.6 µM (active)
CCCn1c(=N)n(CC(O)COc2ccccc2OC)c2ccccc21 (configuration not stated) | 4.92% (inactive) | –
COc1ccc(CNC(=O)C(c2ccc(O)cc2)N(Cc2ccco2)C(=O)c2snc(C(N)=O)c2N)cc1 (configuration not stated) | -7.37% (inactive) | –
COC(=O)CCNC(=O)c1ccc2[nH]c(C)c(C)c2c1 | -8.44% (inactive) | –
CCCSc1ncc(Cl)c(C(=O)Nc2c(C(=O)Nc3ccccc3)oc3ccccc23)n1 | 5.87% (inactive) | –
O=C(CN1C(=O)NC2(CCCCCC2)C1=O)Nc1ccc([N+](=O)[O-])cc1 | 26.5% (inactive) | –
CCOC(=O)C1CCN(C(=O)COc2cccc3ccccc23)CC1 | 14.4% (inactive) | –
CC(C)(C)c1ccccc1NC(=O)CN1C(=O)NC2(CCCC2)C1=O | -20.9% (inactive) | –
CN(C)S(=O)(=O)Oc1ccccc1C(=O)Nc1ccccc1Cl | 5.76% (inactive) | –
Cc1ccc(C)c(S(=O)(=O)N2CCN(CC(=O)Nc3ccc([N+](=O)[O-])cc3)CC2)c1 | 21.5% (inactive) | –
CC(C(=O)Nc1ccc(F)c(F)c1F)N1CCCCCC1 (configuration not stated) | 14.6% (inactive) | –
CCC1CCCCN1C(=O)CSc1nc2c(c(=O)n(C)c(=O)n2C)n1C (configuration not stated) | -3.65% (inactive) | –
COc1cc(C(=O)OCc2cc(=O)n3ccsc3n2)ccc1OC(C)C | 16.8% (inactive) | –
O=C(NNS(=O)(=O)c1ccc(F)cc1)C1CCCCC1 | 15.8% (inactive) | –
CCOc1ccccc1/C=N/Nc1nc2ccccc2o1 | 15.2% (inactive) | –
COCCCNc1ccn2nc(-c3ccc(CC(C)C)cc3)cc2n1 | -47.9% (inactive) | –
CC(=O)Nc1ccc(NC(=S)NC(=O)c2ccc([N+](=O)[O-])c(C)c2)cc1 | 12.6% (inactive) | –
COc1ccc(N2CCN(C(=O)C3CCN(C(=O)c4ccccc4Cl)CC3)CC2)cc1 | 9.74% (inactive) | –
